In PubChem BioAssay (Tox21) one finds Potency and outcome data, which are given here for eight compounds.

Inconclusive results are not listed. Activity calls are given as the source filed them. Unless noted, the call rests on the fitted dose curve; in most records, active means well fitted curve in the direction sought with a large enough effect in the repeat runs; inconclusive means weak or mixed curves; inactive means no such curve, though single readings can be large; an effect the other way counts as inactive or inconclusive.

Test [1] can be described thus: qHTS assay to identify small molecule agonists of the sonic hedgehog signaling (Shh) pathway (AID 1259368; calls by dose curve; further: series mostly up to about 92 µM; nearly all actives have a fitted effect of over 15% in size). A digest of the protocol: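 NIH/3T3-derived 3T3Gli1-Luc cells carrying a stably integrated Gli1 response element–firefly luciferase reporter were plated, left 4 hr at 37 C, then given compounds in DMSO for 24 hr. Luminescence was read 30 min after adding luciferase reagent.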
(In general: In qHTS, concentration-response curves come from the screen itself.)

Test [2] in a line: qHTS assay to identify small molecule antagonists of the sonic hedgehog signaling (Shh) pathway (AID 1259369; calls by dose curve; further: nearly all actives have a fitted effect of over 45% in size; further: potency means the concentration at half of the fitted maximal effect). A digest of the protocol: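 NIH/3T3-derived 3T3Gli1-Luc cells with stably integrated Gli1-Luc reporter were preincubated 4hr at 37 C, then given compounds in DMSO plus Shh conditioned medium and incubated 24hr. Firefly luciferase luminescence read after 30min reagent at room temperature.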

Test [3] addresses Estrogen receptor beta (Homo sapiens) (UniProt Q92731). Put plainly: qHTS assay to identify small molecule agonists of the estrogen receptor beta (ER-beta) signaling pathway (AID 1259377; active means well fitted activation curve with a large enough effect in the signal ratio in the repeat runs, not every such curve was filed as active; the % refers to the signal ratio). The method in brief:
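qHTS in ER-beta-UAS-bla HEK293T cells: 6 hr settling, then 16 hr compound at 37C, then LiveBLAzer substrate 2 h at RT before fluorescence reading.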

Test [4] shares this target. Put plainly: qHTS assay to identify small molecule antagonists of the estrogen receptor beta (ER-beta) signaling pathway (AID 1259378; active means well fitted inhibition curve with a large enough effect in the signal ratio in the repeat runs, not every such curve was filed as active; the % refers to the signal ratio; further: potency means the concentration at half of the fitted maximal effect). The method in brief:
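ER-beta-UAS-bla HEK293T (GripTite) cells in 2% charcoal-stripped FBS medium were preincubated 6 hr at 37C, dosed with compound, then stimulated with 1 nM E2 (final) for 16 hr; beta-lactamase reporter read by B/G FRET fluorescence after 2 hr substrate loading.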

A short description of test [5]: qHTS assay to identify small molecule agonists of the androgen receptor (AR) signaling pathway in the presence of an antagonist - cell viability counter screen (AID 1259379). Further: series mostly up to about 92 µM; nearly all actives have a fitted effect of over 25% in size. A digest of the protocol: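 MDA-kb2 human breast carcinoma cells (stable MMTV-luciferase, AR/GR responsive) were seeded 3,000 cells/well, pre-incubated 5 hr at 37C without CO2, then given 3.0uM nilutamide and compounds at 15 concentrations for 16 hr. Viability was read by CellTiter-Fluor fluorescence.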

Test [6] in a line: qHTS assay to identify small molecule agonists of the estrogen receptor beta (ER-beta) signaling pathway - cell viability counter screen (AID 1259380). Further: nearly all actives have a fitted effect of over 30% in size. The method in brief:
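ER-beta-UAS-bla HEK293T cells in medium with 2% charcoal-stripped FBS were preincubated 6 hr at 37C, dosed with compound in DMSO for 16 hr, then after the bla read, CellTiter-Glo was added for 30 min at room temperature; luminescence recorded.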

The nature of test [7]: qHTS assay to identify small molecule antagonists of the estrogen receptor beta (ER-beta) signaling pathway - cell viability counter screen (AID 1259382). Further: series mostly up to about 92 µM; nearly all actives have a fitted effect of over 55% in size. A digest of the protocol: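 ER-beta-UAS-bla HEK293T cells (2,000/well, 2% charcoal-stripped FBS) were pre-incubated 6 hr at 37C, then given compound plus 1nM final 17-beta-estradiol for 16 hr. Viability was read in the same wells by CellTiter-Glo luminescence after 30 min at room temperature.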

The nature of test [8]: qHTS assay to identify small molecule agonists or antagonists of the thyroid stimulating hormone receptor (TSHR) signaling pathway - wild type cell line counter screen (AID 1259384; calls by dose curve). A digest of the protocol: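 Wild-type HEK293 cells were plated 18 h at 37 C/5% CO2, pin-dosed with compound plus Ro20-1724 medium, held 30 min at room temperature, then given cAMP-d2 and anti-cAMP-cryptate; fluorescence was read after 1 h. Fifteen concentrations, triplicate.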

For test [9], the target named is Thyrotropin receptor (Homo sapiens) (UniProt P16473). Put plainly: qHTS assay to identify small molecule antagonists of the thyroid stimulating hormone receptor (TSHR) signaling pathway (AID 1259385; calls by dose curve; further: nearly all actives have a fitted effect of over 20% in size). The method in brief: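 TSHR-HEK293 cells were plated and held 18 h at 37C/5% CO2, then given compound plus Ro20-1724 and stimulated with TSH at 1.5 ng/mL final. After 30 min at room temperature, cAMP was detected with cAMP-d2/anti-cAMP-cryptate (1 h) by fluorescence.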
Chain of Thyrotropin receptor (Homo sapiens) (P16473 whole entry, looked up): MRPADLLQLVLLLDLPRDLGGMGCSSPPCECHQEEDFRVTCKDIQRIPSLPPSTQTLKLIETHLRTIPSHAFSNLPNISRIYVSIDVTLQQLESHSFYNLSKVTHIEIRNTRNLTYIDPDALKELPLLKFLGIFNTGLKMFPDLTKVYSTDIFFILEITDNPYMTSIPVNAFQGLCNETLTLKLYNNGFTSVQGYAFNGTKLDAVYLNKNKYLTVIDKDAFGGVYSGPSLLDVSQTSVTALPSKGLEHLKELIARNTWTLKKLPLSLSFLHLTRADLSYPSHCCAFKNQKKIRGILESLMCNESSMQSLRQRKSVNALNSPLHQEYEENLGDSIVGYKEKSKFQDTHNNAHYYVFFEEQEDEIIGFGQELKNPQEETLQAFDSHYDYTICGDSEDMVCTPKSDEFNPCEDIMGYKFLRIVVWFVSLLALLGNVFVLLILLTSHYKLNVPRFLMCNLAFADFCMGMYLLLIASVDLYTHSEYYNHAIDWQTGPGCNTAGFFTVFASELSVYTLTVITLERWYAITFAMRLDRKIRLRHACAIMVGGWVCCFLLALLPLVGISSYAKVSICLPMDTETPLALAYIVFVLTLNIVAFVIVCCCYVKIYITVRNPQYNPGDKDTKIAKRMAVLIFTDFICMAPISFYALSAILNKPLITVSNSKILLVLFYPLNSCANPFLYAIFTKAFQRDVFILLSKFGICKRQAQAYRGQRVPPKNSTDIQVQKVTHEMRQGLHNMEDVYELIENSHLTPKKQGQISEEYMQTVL

The nature of test [10]: qHTS assay to identify small molecule agonists of the estrogen receptor alpha (ER-alpha) signaling pathway in the presence of an antagonist - cell viability counter screen (AID 1259386).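 Further: series mostly up to about 92 µM; cells exposed to compounds for 22 h at 37 °C before the viability read; nearly all actives have a fitted effect of over 30% in size.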 A digest of the protocol: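 VM7Luc4E2 cells (endogenous full-length ER-alpha, 4×ERE-luciferase) were held 5 days in phenol red-free medium with 10% charcoal-stripped FBS, plated, then given 10.0nM ICI-182,780 and compounds at 15 concentrations for 22hr at 37C; viability read by CellTiter-Fluor fluorescence.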

In test [11] the target is Progesterone receptor (Homo sapiens) (UniProt P06401). Put plainly: qHTS assay to identify small molecule agonists of the progesterone receptor (PR) signaling pathway (AID 1346784; calls by dose curve; further: nearly all actives have a fitted effect of over 30% in size). The method in brief: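 Fluorescence from LiveBLAzer B/G FRET substrate cleavage (2 hr, RT) reported PR activation in PR-UAS-bla HEK 293T cells treated 16 hr at 37C/5% CO2 with compounds; medium contained 2% charcoal-stripped FBS.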
Chain of Progesterone receptor (Homo sapiens) (P06401 whole entry, looked up): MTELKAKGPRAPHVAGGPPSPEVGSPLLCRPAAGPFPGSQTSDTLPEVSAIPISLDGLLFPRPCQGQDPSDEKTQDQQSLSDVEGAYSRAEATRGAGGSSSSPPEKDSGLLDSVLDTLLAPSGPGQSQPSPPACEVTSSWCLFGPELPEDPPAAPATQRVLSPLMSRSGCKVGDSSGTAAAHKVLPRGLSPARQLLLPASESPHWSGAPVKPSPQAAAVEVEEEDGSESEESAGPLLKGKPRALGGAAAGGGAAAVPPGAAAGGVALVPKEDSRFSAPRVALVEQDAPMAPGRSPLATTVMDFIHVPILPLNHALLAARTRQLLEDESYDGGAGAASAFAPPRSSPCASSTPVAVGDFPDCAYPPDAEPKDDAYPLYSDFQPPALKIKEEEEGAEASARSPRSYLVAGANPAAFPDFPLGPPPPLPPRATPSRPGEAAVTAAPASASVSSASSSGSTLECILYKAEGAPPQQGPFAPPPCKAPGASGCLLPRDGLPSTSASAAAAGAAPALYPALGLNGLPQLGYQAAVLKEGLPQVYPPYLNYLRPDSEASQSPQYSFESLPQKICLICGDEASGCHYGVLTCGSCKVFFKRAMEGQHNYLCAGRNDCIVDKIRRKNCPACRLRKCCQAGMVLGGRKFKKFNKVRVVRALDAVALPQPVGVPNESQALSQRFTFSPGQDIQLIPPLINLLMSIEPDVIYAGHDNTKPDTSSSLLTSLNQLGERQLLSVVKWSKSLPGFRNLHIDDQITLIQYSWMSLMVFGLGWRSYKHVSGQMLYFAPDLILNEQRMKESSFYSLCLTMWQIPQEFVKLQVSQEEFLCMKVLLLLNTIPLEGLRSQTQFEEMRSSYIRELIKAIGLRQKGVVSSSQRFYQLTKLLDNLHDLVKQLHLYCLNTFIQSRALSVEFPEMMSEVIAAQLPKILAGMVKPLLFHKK

For test [12] the target is unchanged. The experiment in a line: qHTS assay to identify small molecule antagonists of the progesterone receptor (PR) signaling pathway (AID 1346795; active means well fitted inhibition curve with a large enough effect in the signal ratio in the repeat runs, not every such curve was filed as active; the % refers to the signal ratio; further: potency means the concentration at half of the fitted maximal effect). The method in brief: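 Fluorescence intensity measured 2 hr after adding beta-lactamase FRET substrate to PR-UAS-bla HEK293T cells that had been co-treated 16 hr with compound and 1 nM R5020 (final concentration) in 2% charcoal-stripped FBS.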

Test [13] can be described thus: qHTS assay to identify small molecule antagonists of the progesterone receptor (PR) signaling pathway - cell viability counter screen (AID 1346798). Further: series mostly up to about 92 µM; nearly all actives have a fitted effect of over 50% in size. The method in brief: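 CellTiter-Glo luminescence; PR-UAS-bla HEK293T, 3,000 cells/well; compound + R5020, 16 hr, 37C/5% CO2; 30 min RT before read.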
A short description of test [14]: qHTS assay to identify small molecule agonists of the progesterone receptor (PR) signaling pathway - cell viability counter screen (AID 1346799; calls by dose curve; further: nearly all actives have a fitted effect of over 45% in size). The method in brief: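 In parallel with the beta-lactamase readout, cytotoxicity toward PR-UAS-bla HEK293T cells was measured by CellTiter-Glo luminescence following 16 hr compound incubation in 2% charcoal-stripped FBS medium.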

Test [15] can be described thus: qHTS assay to identify small molecule antagonists of the TGF-beta/Smad signaling pathway - cell viability counter screen (AID 1346824). Further: nearly all actives have a fitted effect of over 50% in size. The method in brief: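 SBE-bla HEK 293T cells were plated overnight at 37 C, then given compounds in DMSO plus TGF-beta1 (added as 0.25 ng/mL solution) for 5 hr. After the bla read, CellTiter-Glo was added to the same wells and luminescence read after 30 min at room temperature.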

Test [16] can be described thus: qHTS assay to identify small molecule agonists of the TGF-beta/Smad signaling pathway - cell viability counter screen (AID 1346829). Further: top concentration of the series differs between compounds; nearly all actives have a fitted effect of over 45% in size. The method in brief:
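HEK 293T SBE-bla line, 5 hr compound exposure at 37 C, multiplexed CellTiter-Glo viability read by luminescence.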

A short description of test [17]: qHTS assay to identify small molecule agonists of the TGF-beta/Smad signaling pathway (AID 1346859; active means well fitted activation curve with a large enough effect in the signal ratio in the repeat runs, not every such curve was filed as active; the % refers to the signal ratio; further: series mostly up to about 77 µM). A digest of the protocol: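 After overnight seeding, SBE-bla HEK 293T cells are dosed with compounds in DMSO and kept 5 hr at 37 C, 5% CO2. LiveBLAzer-type FRET substrate is then applied for 2 hr at room temperature.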
The target of test [18] is Thyrotropin-releasing hormone receptor (Homo sapiens) (UniProt P34981). Put plainly: qHTS assay to identify small molecule antagonists of the thyrotropin-releasing hormone receptor (TRHR) signaling pathway (AID 1346877; active means well fitted inhibition curve with a large enough effect in the repeat runs, not every such curve was filed as active; further: series mostly up to about 51 µM). A digest of the protocol: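 TRHR-expressing HEK293 cells were seeded, cultured 18 h at 37 °C, then loaded with calcium dye for 2 h. Compounds were pre-incubated 5 min at room temperature before 1 nM TRH (final) was added, and kinetic fluorescence was recorded for 3 min.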
Chain of Thyrotropin-releasing hormone receptor (Homo sapiens) (P34981 whole entry, looked up): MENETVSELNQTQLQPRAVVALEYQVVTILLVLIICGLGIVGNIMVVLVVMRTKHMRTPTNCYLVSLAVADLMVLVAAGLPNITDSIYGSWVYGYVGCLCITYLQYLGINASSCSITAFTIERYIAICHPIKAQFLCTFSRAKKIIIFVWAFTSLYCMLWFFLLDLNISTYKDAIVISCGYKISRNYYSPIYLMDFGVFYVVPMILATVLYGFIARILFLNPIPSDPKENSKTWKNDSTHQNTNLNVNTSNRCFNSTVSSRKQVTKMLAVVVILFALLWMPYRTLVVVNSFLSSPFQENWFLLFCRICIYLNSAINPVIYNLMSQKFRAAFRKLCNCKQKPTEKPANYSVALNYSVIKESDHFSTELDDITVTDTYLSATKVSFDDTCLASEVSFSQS

Test [19] concerns the target Estrogen receptor (Homo sapiens) (UniProt P03372). The experiment in a line: qHTS assay to identify small molecule agonists of the estrogen receptor alpha (ER-alpha) signaling pathway in the presence of an antagonist (AID 1259383; calls by dose curve; further: top concentration of the series differs between compounds; nearly all actives have a fitted effect of over 15% in size). A digest of the protocol:
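VM7Luc4E2 cells (endogenous full-length ER-alpha, 4×ERE-luciferase) were precultured 5 days in phenol red-free medium with 10% charcoal-stripped FBS, given 10.0nM ICI-182,780 (final), then treated with compounds at 15 concentrations for 22hr at 37C; luminescence read with ONE-Glo.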

Test [20] has as its target Androgen receptor (Homo sapiens) (UniProt P10275). Put plainly: qHTS assay to identify small molecule agonists of the androgen receptor (AR) signaling pathway in the presence of an antagonist (AID 1259381; calls by dose curve; further: nearly all actives have a fitted effect of over 15% in size). A digest of the protocol:
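MDA-kb2 human breast carcinoma cells carrying an MMTV-luciferase reporter (AR- and GR-responsive) were treated with compounds at 15 concentrations plus 3.0uM final nilutamide for 16hr at 37C without CO2; luminescence was read after ONE-Glo addition.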

Chain of Estrogen receptor beta (Homo sapiens) (Q92731 whole entry, looked up): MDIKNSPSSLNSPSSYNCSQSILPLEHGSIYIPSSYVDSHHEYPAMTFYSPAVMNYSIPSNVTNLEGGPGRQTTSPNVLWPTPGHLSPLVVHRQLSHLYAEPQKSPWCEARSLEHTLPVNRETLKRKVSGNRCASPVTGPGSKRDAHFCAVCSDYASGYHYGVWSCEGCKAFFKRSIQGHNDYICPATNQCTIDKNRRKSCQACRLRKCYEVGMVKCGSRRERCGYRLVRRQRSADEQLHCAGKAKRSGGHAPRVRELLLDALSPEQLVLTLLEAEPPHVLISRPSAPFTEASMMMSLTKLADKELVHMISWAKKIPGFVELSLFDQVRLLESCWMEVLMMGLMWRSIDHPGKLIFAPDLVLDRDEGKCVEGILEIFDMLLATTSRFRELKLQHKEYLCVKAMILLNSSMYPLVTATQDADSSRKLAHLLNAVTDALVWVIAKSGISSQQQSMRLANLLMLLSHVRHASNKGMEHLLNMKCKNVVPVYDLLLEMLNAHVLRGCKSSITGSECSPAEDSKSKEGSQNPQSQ
Chain of Estrogen receptor (Homo sapiens) (P03372 whole entry, looked up): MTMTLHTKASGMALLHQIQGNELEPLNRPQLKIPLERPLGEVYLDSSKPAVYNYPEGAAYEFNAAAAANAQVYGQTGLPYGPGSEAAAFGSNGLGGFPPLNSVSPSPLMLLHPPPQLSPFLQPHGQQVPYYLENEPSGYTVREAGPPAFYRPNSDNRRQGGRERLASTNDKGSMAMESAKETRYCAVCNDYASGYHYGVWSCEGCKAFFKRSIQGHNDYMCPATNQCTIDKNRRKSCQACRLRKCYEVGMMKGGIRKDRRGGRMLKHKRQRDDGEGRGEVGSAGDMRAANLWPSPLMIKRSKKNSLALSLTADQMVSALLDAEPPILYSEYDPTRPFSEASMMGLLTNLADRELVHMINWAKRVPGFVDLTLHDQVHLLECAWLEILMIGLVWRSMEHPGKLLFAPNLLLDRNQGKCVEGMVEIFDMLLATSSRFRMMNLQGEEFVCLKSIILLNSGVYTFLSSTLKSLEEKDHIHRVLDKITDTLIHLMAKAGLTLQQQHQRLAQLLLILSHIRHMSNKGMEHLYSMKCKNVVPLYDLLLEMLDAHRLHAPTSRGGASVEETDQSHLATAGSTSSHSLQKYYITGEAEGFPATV
Chain of Androgen receptor (Homo sapiens) (P10275 whole entry, looked up): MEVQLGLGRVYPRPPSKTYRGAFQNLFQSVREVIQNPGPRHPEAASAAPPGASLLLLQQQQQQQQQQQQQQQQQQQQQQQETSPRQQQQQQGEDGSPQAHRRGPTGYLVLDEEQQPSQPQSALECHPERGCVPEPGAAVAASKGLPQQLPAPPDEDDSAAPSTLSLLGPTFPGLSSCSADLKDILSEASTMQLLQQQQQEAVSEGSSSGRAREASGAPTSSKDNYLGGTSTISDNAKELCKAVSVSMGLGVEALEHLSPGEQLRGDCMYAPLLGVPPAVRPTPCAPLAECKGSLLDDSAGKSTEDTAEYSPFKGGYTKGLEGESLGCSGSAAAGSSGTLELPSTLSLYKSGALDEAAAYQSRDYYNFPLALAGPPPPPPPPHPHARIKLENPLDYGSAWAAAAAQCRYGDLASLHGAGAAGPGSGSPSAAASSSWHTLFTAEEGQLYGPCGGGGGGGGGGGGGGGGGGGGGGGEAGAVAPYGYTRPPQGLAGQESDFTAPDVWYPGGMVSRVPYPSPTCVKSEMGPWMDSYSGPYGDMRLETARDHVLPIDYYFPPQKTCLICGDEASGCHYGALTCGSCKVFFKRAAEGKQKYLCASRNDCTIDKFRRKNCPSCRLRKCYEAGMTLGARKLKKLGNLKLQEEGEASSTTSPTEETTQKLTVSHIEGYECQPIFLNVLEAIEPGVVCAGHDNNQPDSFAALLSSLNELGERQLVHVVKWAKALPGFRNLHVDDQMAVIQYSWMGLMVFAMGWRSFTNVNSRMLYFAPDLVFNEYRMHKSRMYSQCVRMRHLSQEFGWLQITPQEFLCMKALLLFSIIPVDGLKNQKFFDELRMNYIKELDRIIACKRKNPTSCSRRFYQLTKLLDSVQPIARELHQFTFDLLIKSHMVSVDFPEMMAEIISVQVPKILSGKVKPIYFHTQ

For `C=CC(=O)OC`, the Potency result in test [1], in [2], in test [3], in [4], in test [5] and in test [6] was “inactive” in each case. The Potency entry in test [7], in [9], in test [10], in test [11], in test [12] and in test [13] was “inactive” in each case. The Potency result in test [14], in test [15], in test [16] and in [18] was “inactive” throughout. For the same compound, the compound was classed as inactive in test [8] and in test [17].
On to `CN1C(=O)NC(=O)C(C)(C2=CCCCC2)C1=O` (stereo not drawn), for which the Potency result in test [1], in [2], in test [3], in test [4], in [5] and in test [6] was “inactive” throughout. The Potency result in test [7], in test [9], in test [10], in test [11], in test [12] and in [13] was “inactive” in each case. The Potency entry in test [14], in [15], in test [16] and in test [18] was “inactive” throughout. The compound was called inactive in test [8] and in [17].
Consider `CCCN(CCCl)c1c([N+](=O)[O-])cc(C(F)(F)F)cc1[N+](=O)[O-]`, for which the Potency result in [1], in [2], in test [3], in test [4], in test [5] and in test [6] was “inactive” each time. Also, the Potency result in [7], in test [19], in test [9], in [10], in test [11] and in test [14] was “inactive” throughout. The Potency entry in [15], in test [16] and in test [18] was “inactive” throughout. Also, the compound was classed as inactive in test [8] and in [17].
Consider `c1ccoc1`, for which the Potency entry in [1], in test [2], in test [3], in [4], in test [5] and in test [6] was “inactive” throughout. Besides, the Potency entry in test [7], in test [19], in test [9], in test [10], in [11] and in [12] was “inactive” in each case. Also, the Potency entry in test [13], in test [14], in test [15], in test [16] and in test [18] was “inactive” each time. Further, the compound was called inactive in test [8] and in [17].
For the compound `CCCCCCC#N`, the Potency entry in [1], in test [2], in test [3], in test [4], in [5] and in test [6] was “inactive” throughout. Further, the Potency result in [7], in test [19], in test [9], in test [10], in test [11] and in test [12] was “inactive” in each case. Moreover, the Potency result in test [13], in test [14], in test [15], in test [16] and in [18] was “inactive” in each case. Moreover, the result in [8] and in test [17] was inactive.
As to `NC(=O)CI`, the Potency result in test [1], in test [2], in [3], in test [4], in [5] and in [6] was “inactive” throughout. In addition, the Potency entry in test [7], in test [10], in [11], in test [12], in test [13] and in [14] was “inactive” throughout. Also, the Potency result in test [15], in test [16] and in test [18] was “inactive” in each case. In addition, the compound was classed as inactive in test [8] and in [17].
`c1ccc(CN2CCNCC2)cc1`: the Potency entry in test [1], in test [2], in [3], in [4], in test [6] and in test [7] was “inactive” each time. The Potency result in test [9], in [10], in test [11], in [12], in [13] and in test [14] was “inactive” in each case. Moreover, the Potency result in [15] and in [16] was “inactive” in each case. The result in test [8] and in [17] was inactive.
For `OC(c1ccc(Cl)cc1)(c1ccc(Cl)cc1)c1cccnc1`, the Potency result in test [1], in test [3], in test [6], in test [20], in test [7] and in test [10] was “inactive” throughout. Further, the Potency entry in [11], in test [15] and in test [18] was “inactive” throughout. Besides, the Potency in [2] was 30.6 µM (active); in [4] it was 38.6 µM (active); in test [12], 17.2 µM (active). Besides, the compound was called inactive in test [8] and in test [17].
